Screens (PubChem)
IL2 activator – qHTS of IL-2 Activators. 0.065% of 360,000 active. IL-2 activation reporter assay, cell-based qHTS; stimulated with anti-CD3/CD4/CD28 beads; in transgenic mouse T cells. activation, % (series mostly up to about 46 µM). AID 652025, 2013; in the data active = activation above about 50%; inconclusive = mostly about 30% to 49%
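Using fluorescent plate cytometry, EGFP and DsRed are detected in transgenic mouse T cells stimulated 18 h at 37 degrees C with antibody-coated beads after 60 min compound pretreatment.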
BRCA1 expr act – qHTS Assay to Identify Small Molecule Activators of BRCA1 Expression; Potency, µM (highest dose often 46.1 µM), hits mostly activators; 1.1% of 380,000 active; MCF7-BRCA1-FFLuc reporter, luminescence, 48 h; response scale: scaled: vehicle 0%, 10 µM genistein 100%; also: nearly all actives have a fitted effect of over 80% in size
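MCF7-BRCA1-FFLuc, 2000 cells/well; 2 h attach, 37 °C/5% CO2; compound 48 h; luciferase substrate 15 min; luminescence end-point. Norm. to genistein 10 microM max activation and DMSO; concentration-response curves fitted.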
Nrf2 ARE act – qHTS of Nrf2 Activators | AREc32 ARE-luciferase reporter (MCF7-derived line), luminescence, 24 h | Potency, µM (series often up to 46.1 µM), usual class: activators | 0.31% of 410,000 active | AID 624171, 2012; also: nearly all actives have a fitted effect of over 65% in size
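Nrf2 activation is followed as ARE-luciferase induction in the AREc32 line after one day of compound treatment; luminescence is read with Steady-Glo.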
A549 tox – Nrf2 qHTS screen for inhibitors: counterscreen for cytotoxicity; A549 ARE-Fluc cells, CellTiter-Fluor viability, 18-24 h; Potency, µM (series often up to 46 µM), hits mostly inhibitors; 0.16% of 390,000 active
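A549 ARE-Fluc cells in 5% FBS OPTI-MEM, 5000 cells/well, rested 2 h then exposed to compounds in concentration-response for 18-24 h at 37 °C. Viability by CellTiter-Fluor fluorescence (Ex 405/Em 525) after 30 min; luciferase luminescence (BugLite, 15 min, RT) read afterwards.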
Nrf2 inh – Nrf2 qHTS screen for inhibitors. 2.1% of 360,000 active. A549 ARE-Fluc reporter, luciferase luminescence, 18-24 h. Potency, µM (top dose mostly 46 µM), most hits filed as inhibitors. AID 504444, 2011; also: nearly all actives have a fitted effect of over 60% in size
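Nrf2 function is reported as luminescence of an ARE-controlled luciferase in A549 cells. Compounds were tested at several concentrations, and a CellTiter-Fluor read on the same wells flagged cytotoxicity.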
p53 reactivator – qHTS assay for re-activators of p53 using a Luc reporter; Potency, µM (top dose mostly 92.2 µM), most hits filed as activators; 0.063% of 320,000 active; AID 504706, 2011; H1299 p53-A138V BP100-luciferase reporter, luminescence, 24 h; also: nearly all actives have a fitted effect of over 45% in size
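p53-null H1299 cells stably carrying temperature-sensitive p53-A138V and a BP100-luciferase reporter were pinned with compounds (4-point, 1:5 series) and held 24 hrs at 37 deg C. Luminescence was read 10 min after detection reagent.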
Each line names hits and unclear results; the compound was inactive in the other large screens. Sampled rows, rich in hits. Any-hit rate of the full collection: about 3.2%. Unless noted, calls follow the shape of the dose curve; as a rule, active = well fitted curve in the direction sought with a large enough effect; inconclusive = small, poorly fitted or top-dose-only effect, or another doubt; inactive = no such curve, though single readings can be large; an effect the other way counts as inactive or inconclusive.

CCOC(=O)c1cc(S(=O)(=O)Nc2cc(F)ccc2C)[nH]n1	none (no result: IL2 activator, Nrf2 inh, p53 reactivator)
Cc1cc(/C=C2\SC(=S)NC2=O)c(C)n1-c1ccccc1	BRCA1 expr act inconclusive, A549 tox inconclusive, Nrf2 inh inconclusive, p53 reactivator inconclusive
CSc1cccc(NC(=O)C2CCCN(c3ncnc4c3nc3n4CCCCC3)C2)c1 (stereo unspecified)	Nrf2 inh 18µM
COc1cc2c(C(=O)N3CCOCC3)c(CSc3ccccc3)n(C)c2cc1Br	A549 tox inconclusive, Nrf2 inh 26µM
O=S(=O)(c1ccc(-c2csc(Nc3ccc(F)cc3)n2)cc1)N1CCCC1	Nrf2 inh 18µM
Cc1ccc(NC(=O)Cn2cc(C(=O)C3CCCCC3)c3ccccc32)c(C)c1	Nrf2 inh inconclusive (no result: IL2 activator, BRCA1 expr act, p53 reactivator)
O=C(Nc1ccc([N+](=O)[O-])cc1Cl)c1ccccc1O	A549 tox inconclusive, Nrf2 inh 23µM (no result: IL2 activator, Nrf2 ARE act, p53 reactivator)
CC(=O)OCC(=O)Nc1ccc([N+](=O)[O-])cc1Cl	none
CC(=O)c1ccc(OCc2cc(C(=O)N3CCN(c4ccccc4)CC3C)no2)cc1 (stereo unspecified)	BRCA1 expr act inconclusive, p53 reactivator inconclusive
C#CCOc1ccc(/C=C2/C(=O)N(c3cccc(C(=O)O)c3)N=C2C)cc1OC	Nrf2 inh inconclusive
O=C(/C=C/c1cccs1)c1ccc(NC(=O)c2cccc(Br)c2)cc1	BRCA1 expr act 11µM, Nrf2 inh inconclusive
O=C1c2ccccc2C(=O)N1c1ccncc1	none (no result: IL2 activator, BRCA1 expr act, Nrf2 ARE act, p53 reactivator)
CCOC(=O)c1c(C)[nH]c(C(=O)N2CCc3cc(OC)c(OC)cc3C2)c1C	A549 tox inconclusive, Nrf2 inh 23µM
COc1cccc(C2c3c(ncn(-c4cccc(F)c4)c3=N)Oc3ccc4ccccc4c32)c1 (stereo unspecified)	Nrf2 inh inconclusive (no result: IL2 activator, BRCA1 expr act, Nrf2 ARE act, p53 reactivator)
COc1ccc(-c2nc3ccccc3n3c(-c4cccc(C)c4)c4c(=O)n(C)c(=O)n(C)c4c23)cc1OC	none (no result: IL2 activator, BRCA1 expr act, p53 reactivator)
Cc1cc(O)c(-c2cc(C(=O)Nc3cccnc3)[nH]n2)cc1C	BRCA1 expr act 5.6µM
Cc1ccc(S(=O)(=O)c2nnn3c2nc(NCCc2ccccc2)c2sccc23)cc1	Nrf2 inh 21µM (no result: IL2 activator, BRCA1 expr act, p53 reactivator)
COC(=O)C(=Cc1ccc(OCc2ccc([N+](=O)[O-])cc2)c(OC)c1)C(=O)OC	Nrf2 ARE act 8.9µM, A549 tox inconclusive, Nrf2 inh inconclusive, p53 reactivator inconclusive
Cc1cc([N+](=O)[O-])ccc1NCc1cccc2ccccc12	A549 tox inconclusive, Nrf2 inh 15µM (no result: p53 reactivator)
O=C(c1ccc(S(=O)(=O)c2cccc(Cl)c2)c([N+](=O)[O-])c1)N1CCN(c2ccccn2)CC1	A549 tox inconclusive, Nrf2 inh 16µM
C=CCn1c(C)c(/C=C/c2cc[n+](C)cc2)c2ccccc21	IL2 activator 122, Nrf2 inh inconclusive (no result: p53 reactivator)
COc1ccc(C)cc1Nc1n[n+](-c2ccccc2)c(-c2ccc(NC(C)=O)cc2)s1	Nrf2 inh inconclusive
Cc1ccc(-c2nnc(NC3CCCCC3)c3ccccc23)cc1S(=O)(=O)N1CCN(C)CC1	A549 tox inconclusive, Nrf2 inh 23.1µM
O=S1(=O)N=C(Oc2cccc(C(F)(F)F)c2)c2ccccc21	none (no result: IL2 activator, BRCA1 expr act, Nrf2 ARE act, p53 reactivator)
CC(OC(=O)c1ccc2c(c1)OCCO2)C(=O)NC1CCCCC1C (stereo unspecified)	Nrf2 inh 18µM
CC(=O)c1cccc(Nc2nc(-c3sc(C)nc3C)cs2)c1	Nrf2 inh 23µM (no result: p53 reactivator)
Fc1ccccc1CSc1nc2ncc(Br)cc2[nH]1	BRCA1 expr act 11µM (no result: Nrf2 inh)
Cc1cc(C)n(CCc2nc3c4ccccc4nc(SCc4ccc(Cl)cc4)n3n2)n1	none (no result: IL2 activator, BRCA1 expr act, Nrf2 inh, p53 reactivator)
O=C(CSc1nc(C2CC2)nc2ccccc12)N1CCCCC1	Nrf2 inh inconclusive
